Compound activity (PubChem)
PLAP act – activators of human placental alkaline phosphatase | P05187 | purified PLAP enzyme, luminescent substrate read-out; hits give high values | activation fold at 20 µM | actives 1.2% (n = 96,000) | AID 696; in the data active = activation fold above about 2
PostGolgi ctrl – growth of the yeast control strain, post-Golgi counter-screen | efflux-deficient yeast background strain, growth absorbance A615, 16 h | inhibition, % at 10 µM | actives 5% (n = 98,000) | AID 738
hDAT+cocaine – human DAT dopamine uptake with cocaine, either direction; Q01959; LLC-PK1 hDAT cells, [14C]-dopamine uptake with cocaine IC80; actives deviate in either direction; B-score at 10 µM; actives 1.3% (n = 110,000);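 active = Z score or B-score, a plate-position-corrected score, falls beyond the plate's 99.7% confidence bounds, in either direction; inactive = both scores lie inside the 99.7% bounds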;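 note: scored against the spread of the other compound wells on the same plate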
Target sequence (Q01959 whole entry, looked up): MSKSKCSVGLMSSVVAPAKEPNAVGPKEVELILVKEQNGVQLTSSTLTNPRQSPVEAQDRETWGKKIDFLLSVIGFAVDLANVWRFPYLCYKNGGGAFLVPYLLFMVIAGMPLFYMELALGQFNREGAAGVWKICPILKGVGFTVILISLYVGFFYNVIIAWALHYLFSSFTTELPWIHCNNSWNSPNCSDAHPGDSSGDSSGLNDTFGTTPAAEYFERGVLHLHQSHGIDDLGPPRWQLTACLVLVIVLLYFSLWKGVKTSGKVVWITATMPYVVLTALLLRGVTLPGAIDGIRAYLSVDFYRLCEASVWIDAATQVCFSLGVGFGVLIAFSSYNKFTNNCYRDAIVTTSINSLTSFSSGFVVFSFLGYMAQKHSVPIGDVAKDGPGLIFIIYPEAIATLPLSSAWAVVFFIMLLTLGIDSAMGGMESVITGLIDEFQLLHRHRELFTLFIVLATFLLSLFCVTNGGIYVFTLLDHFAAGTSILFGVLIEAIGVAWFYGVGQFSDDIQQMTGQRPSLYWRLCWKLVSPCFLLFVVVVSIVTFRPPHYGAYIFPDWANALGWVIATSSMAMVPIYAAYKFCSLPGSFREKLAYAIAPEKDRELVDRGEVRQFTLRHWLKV
Cav32 inh – human Cav3.2 channel inhibition, primary screen | O95180 | Cav3.2-expressing cells, Fluo-4 calcium fluorescence FDSS; hits give low values | B-score at 10 µM | actives 4% (n = 100,000) | AID 449739;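 active = single-dose well whose peak fluorescence ratio is a statistical outlier from its plate by either plate-standardised score or position-corrected B-score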
PostGolgi yeast – growth inhibition of a yeast mutant, post-Golgi transport screen; actives 0.9% (n = 98,000); post-Golgi transport phenotypic cell assay; inhibition, % at 10 µM;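 note: yeast cells grown in 1536-well plates; yeast grown about 18 h at 30C before absorbance read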
An asterisk follows results filed as active; . = no result shown. Sampled rows, rich in hits. Any-hit rate of the full collection: about 9.6%. Cut-off read from the data, not from the text of the source, unless noted: active = inhibition above about 30%; inactive = the rest.

SMILES	PLAP act	PostGolgi ctrl	hDAT+cocaine	Cav32 inh	PostGolgi yeast
CC(=O)c1ccc(N2CCN(C(=O)CCS(=O)(=O)c3ccc(C)cc3)CC2)cc1	0.9	3.7	-0.00188	.	-3.3
COCCNC(C(=O)Nc1cc(Cl)cc(Cl)c1)c1ccccc1 (stereo not given)	1.4	10.4	-0.176	-5.19*	1.8
CCCNC(=O)Cn1nc(C(F)(F)F)c2c1CCCC2	.	.	0.549	0.105	.
CSc1nc(N)nc(SCC(=O)c2ccccc2)c1C#N	1	-0.3	-0.309	.	-21.1
Cc1cccc(-n2c(N)cc(=O)nc2SCC(=O)Nc2nnc(C)s2)c1	1	9.5	-0.591	-0.237	-2.4
CCOC(=O)CCCCC(=O)c1[nH]c(=O)[nH]c1CSc1nc(C)cc(C)n1	2*	2.4	0.566	-0.0111	0.6
COc1cc(O)c(CC=C(C)C)c(O)c1C(=O)CCc1ccc(O)cc1	.	.	-2.11	0.369	.
CCCNc1cc(C)c(C#N)c2nc3ccccc3n12	.	.	0.305	2.44	.
Cc1ccc(C(CC(=O)NCc2ccco2)c2ccc(OC(C)C)cc2)cc1 (stereo not given)	.	.	0.409	-5.1*	.
CC(Oc1ccccc1)c1ccnn1S(=O)(=O)c1ccccc1 (stereo not given)	0.9	15.6	-0.308	-6.42*	4.4
CCOC(=O)N1CCC(NC(=O)c2ccc(CS(=O)(=O)c3ccc(OC)cc3)o2)CC1	1	8.2	-0.88	0.79	-1.5
CCOc1cc(C(=O)N2CCN(c3ccc(C(C)=O)cc3)CC2)cc(OCC)c1OCC	1	5.6	0.927	0.744	-0.5
CCOc1ccc2oc(-c3ccccc3)c(C(=O)N3CCN(CCO)CC3)c2c1	1.4	2.0	-0.89	0.266	-6.3
CCCCn1c(=O)c(-c2ccccc2)c(O)c2ccccc21	0.8	32.4*	-0.46	0.206	19.0
Cc1cccc(N(CC(O)CON=C2c3ccccc3-c3ccccc32)S(C)(=O)=O)c1 (stereo not given)	1.7	40.5*	0.0224	-0.312	-3.7
Cc1ccc(NCC(=O)N/N=C/c2ccc(OC(=O)c3ccco3)cc2)cc1	0.9	1.6	-0.724	0.774	8.0
Cc1cccc(-c2nc(CS(=O)CC(=O)NCc3cccs3)c(C)o2)c1 (stereo not given)	1.7	2.8	-0.191	-0.373	-8.4
COc1ccc(CN/C(C)=C(/C#N)C(N)=O)cc1OC	0.9	3.4	-0.228	0.791	10.3
COc1ccc(NC(=O)c2cc3cc(OC)ccc3oc2=N)cc1	0.9	77.5*	-0.711	-1.27	73.1*
Cc1onc(-c2ccccc2Cl)c1C(=O)Nc1cccc2cccnc12	0.8	33.4*	0.278	-3.04	-0.3
CC1CN(S(=O)(=O)c2cccc(-c3csc(-c4ccccc4)n3)c2)CC(C)O1 (stereo not given)	1.5	14.5	2.39*	-1.11	-6.4
O=C(CN1CCCC1)NCC12CC3CC(CC(C3)C1)C2	1.7	0.0	-2.24	0.178	-4.8
CCN(C(=O)COc1cc(=O)n(CC)c2ccccc12)c1cc(Cl)ccc1OC	1.6	23.4	1.65	-5.46*	-3.6
COc1ccc(-n2c(Cc3cccn3C)nnc2SCC(=O)Nc2cc(Cl)ccc2OC)cc1	1.3	18.3	1.69	-7.45*	1.3
Cc1ccc(N(C(=O)Cc2c[nH]c3ccccc23)C(C(=O)NC2CCCCC2)c2ccco2)cc1 (stereo not given)	1.3	20.5	-0.0585	-4.82*	5.0
SMILES	PLAP act	PostGolgi ctrl	hDAT+cocaine	Cav32 inh	PostGolgi yeast
O=C(NC1CCN(C(=S)NCc2ccco2)CC1)NC12CC3CC(CC(C3)C1)C2	1	26.7	0.236	-3.8*	-3.5
Cc1ccc2oc(C(=O)NCc3ccc4c(c3)OCO4)c(C)c2c1	1	28.0	-0.00159	.	-1.4
COC(=O)c1c(NC(=O)C2CC2)sc2c1CCCC2	0.9	35.1*	0.00592	-0.792	-7.2
COc1ccc(S(=O)(=O)N2CCN(C(=O)COc3ccc4c(C)cc(=O)oc4c3)CC2)cc1	1.3	30.4*	-0.515	1.22	5.5
Cc1cc(Cl)cc2c1NC(=O)[C@]21[C@@H]2C(=O)N(Cc3ccccc3)C(=O)[C@@H]2[C@@H]2CCCN21	1.3	7.5	3.65*	-1.64	-5.4
Cc1cnc(C(=O)Nc2ccccc2-c2nnn(CC(=O)NC3CCCC3)n2)cn1	1.2	-4.2	0.23	-0.507	-7.0
O=C(CCSc1ccccc1)Nc1ccc(S(=O)(=O)N2CCOCC2)cc1	1.7	17.4	-0.469	-0.734	-8.6
N#Cc1nc(Cc2ccccc2)oc1N1CCC(Cc2ccccc2)CC1	1.2	9.4	1.14	-5.18*	-4.8
CC1(C(=O)NC2CCCCCCC2)CCC(=O)N1Cc1cccs1 (stereo not given)	1.4	5.9	-0.0651	0.345	-3.0
O=c1c2[nH]c3ccccc3c2ncn1CCCn1ccnc1	0.9	6.2	-0.601	0.182	1.6
O=C(O)c1cccc(NC(=O)c2ccc3c(c2)C(=O)N(CC2CCCO2)C3=O)c1 (stereo not given)	0.8	8.1	0.209	1.58	3.4
CCc1oc2ccccc2c1C(=O)CCN1CCCCC1	1.3	35.7*	-2.08	0.0737	5.2
Cc1ccc(C(=O)NCC2(c3ccccc3)CCCC2)cc1	0.8	21.1	1.08	-3.87*	4.7
CCCCNc1c2c3c(cccc3n(C)c1=O)C(=O)c1ccccc1-2	.	57.8*	1.06	-5.23*	1.7
Cc1cc(C(=O)NCC(=O)OC(C(=O)Nc2cc(C(F)(F)F)ccc2Cl)c2ccccc2)ccc1[N+](=O)[O-] (stereo not given)	0.5	-4.3	0.0599	-8.98*	-3.1
Cc1ccc([N+](=O)[O-])cc1N=C(c1cccc(Br)c1)N1CCOCC1	1.2	33.6*	-0.0528	-4.07*	22.6
CCOC(=O)c1c(C)c(C(=O)N2CCc3ccccc3C2)c(C)n1CC	1.4	14.8	2.46*	-1.73	7.7
O=C(N/N=C/c1ccc(O)c(O)c1O)/C(=C/c1ccc([N+](=O)[O-])cc1)NC(=O)c1ccccc1	1.9	-8.5	0.437	-0.931	-13.1
COc1ccc(S(=O)(=O)N2CC3CCCN3c3ccc(C(F)(F)F)cc32)cc1 (stereo not given)	0.7	22.9	-0.199	-0.225	-1.9
CCOC(=O)CN1C(=O)C(Sc2n[nH]c(-c3ccc(C)cc3)n2)CCc2ccccc21 (stereo not given)	1	3.4	1.19	-3.46*	-4.5
Cc1ccc(Cl)cc1NC(=O)c1cnn2c1NC(c1ccco1)CC2C(F)(F)F (stereo not given)	0.9	58.3*	1.37	-2.83	41.1*
CCO[C@@H]1OC(C(=O)N2CCN(Cc3ccc4c(c3)OCO4)CC2)=C[C@H](c2cn(C(C)=O)c3ccccc23)[C@H]1CCCO	.	.	2.14*	-1.54	.
Cc1nc2ccccc2c(=O)n1NC(=O)c1ccccc1Cl	0.9	4.0	-0.26	0.466	-6.7
Cc1cccc(OCC(=O)NC(=S)Nc2ccc(S(=O)(=O)NC3CCCCC3)cc2)c1	1	14.5	-0.00529	-0.771	-1.8
Cc1ccc(C)c(S(=O)(=O)C(C#N)c2nc3ccccc3nc2N2CCOCC2)c1 (stereo not given)	1.2	4.1	-1.03	-0.579	-3.3
O=C(Nc1ccc(F)c(Cl)c1)c1ccc2c(=O)n3c(nc2c1)CCCCC3	0.9	13.5	1.04	-7.67*	-4.5
Cn1c(SCC(=O)c2ccc3c(c2)OCO3)nnc1C1COc2ccccc2O1 (stereo not given)	1.4	-4.2	0.651	-0.00978	-5.1
